The sample as a whole holds a higher share of hits than the screen did.
G9a block – inhibitors of human histone lysine methyltransferase G9a; Potency, µM (top dose mostly 102 µM), for inactives: top-dose activity, negative = inhibition, usual class: inhibitors; Q96KQ7; G9a H3K9 monomethylation, AlphaScreen, 2 h; actives 8.8% (n = 350,000); note: % is set by controls: 0 for no effect and ±100 for the full control effect; nearly all actives have a fitted effect of over 75% in size
Target sequence (Q96KQ7 913-1193 limits assumed): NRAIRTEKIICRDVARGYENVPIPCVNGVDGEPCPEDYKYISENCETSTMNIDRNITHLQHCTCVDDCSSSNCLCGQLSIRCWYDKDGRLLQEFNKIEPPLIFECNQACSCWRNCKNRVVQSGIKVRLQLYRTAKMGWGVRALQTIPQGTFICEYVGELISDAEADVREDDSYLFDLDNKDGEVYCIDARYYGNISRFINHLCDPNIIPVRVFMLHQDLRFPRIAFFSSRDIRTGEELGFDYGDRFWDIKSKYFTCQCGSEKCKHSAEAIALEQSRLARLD
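Using a bead-based AlphaScreen, monomethylated H3K9 product from 2 h room-temperature reactions (G9a 20 nM, peptide 500 nM, SAM 20 uM) was detected with 0.5 ug/mL rabbit anti-H3K9me1 antibody.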
Glioma ERSR ind – ER stress response induction in glioma; U87-MG GRP78 promoter luciferase reporter, 16 h; Potency, µM, for inactives: top-dose activation, actives largely listed as activators; actives 0.02% (n = 420,000); note: series mostly up to about 76 µM; % of control where 0% means no effect; nearly all actives have a fitted effect of over 35% in size
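Stably transfected U87-MG glioma cells carrying a GRP78-based luciferase sensor; 16 h compound incubation. Luminescence end-point read 10 min after Bright-Glo addition at room temperature.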
VDR inh – blocks the human vitamin D receptor; P11473; AID 504847; Potency, µM, for the others: max response, negative = inhibition, hits mostly inhibitors; VDR-SRC2-3 peptide fluorescence polarization, 2 h; actives 0.93% (n = 400,000); note: % is set by controls: 0 for no effect and ±100 for the full control effect
Target sequence (P11473 whole entry, looked up): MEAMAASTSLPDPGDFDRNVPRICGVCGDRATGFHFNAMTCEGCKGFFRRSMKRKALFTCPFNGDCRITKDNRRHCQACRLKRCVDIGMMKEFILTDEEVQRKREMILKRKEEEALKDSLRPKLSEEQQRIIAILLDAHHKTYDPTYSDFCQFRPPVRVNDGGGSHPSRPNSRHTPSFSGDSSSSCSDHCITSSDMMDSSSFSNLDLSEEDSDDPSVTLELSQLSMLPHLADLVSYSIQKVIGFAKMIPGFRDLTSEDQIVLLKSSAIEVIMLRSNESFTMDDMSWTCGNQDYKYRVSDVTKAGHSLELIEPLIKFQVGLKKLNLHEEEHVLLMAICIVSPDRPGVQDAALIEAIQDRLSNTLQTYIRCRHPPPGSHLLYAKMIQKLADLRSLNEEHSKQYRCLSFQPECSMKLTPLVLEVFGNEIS
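Fluorescence polarization assay measuring small-molecule disruption of VDR binding to the coregulator peptide SRC2-3. Compounds were pin-transferred (23 nl) into the reagent mix and incubated 2 h at room temperature before reading.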
ALOX12 inh – blocks human arachidonate 12S-lipoxygenase. P18054. purified 12hLO, xylenol orange hydroperoxide absorbance. AID 1671190. Potency, µM (series often up to 108 µM), for the others: at the highest dose activity change, negative = inhibition, hits mostly inhibitors. actives 1.1% (n = 580,000); note: % is set by controls: 0 for no effect and ±100 for the full control effect
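Purified human 12hLO at 150 nM in 25 mM Hepes, 0.01% Triton X-100, pH 7.0, preincubated 15 min at room temperature with compound. Reaction started with 40 uM arachidonic acid, 30 min at room temperature. Hydroperoxide measured by Fe-xylenol orange, 573/405 nm absorbance ratio.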
Sfp inh – blocks B. subtilis Sfp PPTase activity | Biochemical Sfp PPTase activity, qHTS | Q9F4F7 | Potency, µM, for inactives: largest response in the series, negative = inhibition, most hits filed as inhibitors | actives 3.5% (n = 310,000) | AID 1490;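 note: the enzyme is Sfp with the accession as filed and its product quenches rhodamine fluorescence; 0% = enzyme reaction without inhibitor and -100% = no enzyme wells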
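Fluorescence-quenching assay with 15 nM Sfp, 5 uM rhodamine-CoA and 12.5 uM BHQ-2-labelled ybbR peptide in pH 7.6 Hepes/MgCl2 buffer. Enzyme was pre-incubated with compound for 15 min at room temperature. Rate was taken from the 30-min fluorescence change (525/598 nm).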
Numbers without * were called inactive; ? = inconclusive; · = no result shown; ! = not confirmed by another sample; [ ] = another dose, or the depositor's remark. Calls come from the whole dose curve; as a rule, active = well fitted curve in the direction sought with a large enough effect; inconclusive = small, poorly fitted or top-dose-only effect, or another doubt; inactive = no such curve, though single readings can be large; an effect the other way counts as inactive or inconclusive. Potency is the fitted concentration of half-maximal effect.

SMILES | G9a block | Glioma ERSR ind | VDR inh | ALOX12 inh | Sfp inh
O=C(Cc1cccc(F)c1)NCC1CCN(Cc2cccs2)CC1 | · | · | · | 38% | ·
CN1CCc2c(C#N)c(N3CCCCC3)nc(NCc3ccccc3)c2C1 | 40µM* | -1% | ? | ? | ?
O=C(CSCc1cnn(-c2ccccc2)c1-n1cccc1)NCCN1CCOCC1 | 4% | -4% | 9% | -23% | 26%
CCN(CC)CCCNC(=O)c1ccc2c(c1)NC(=O)C(CS(=O)(=O)Cc1ccc(F)cc1Cl)N2 (stereo unspecified) | 10µM* | -4% | 7% | 95% | ·
CN(C)c1ccc(NC(=O)CSc2nnc(-c3ccco3)c(-c3ccco3)n2)cc1 | 25µM* | 1% | 6% | -30% | ?
CN(C)S(=O)(=O)c1ccccc1CNS(=O)(=O)c1ccc2c(c1)CCC2 | · | · | · | -4% | ·
CCOc1ccc(NC(=O)Nc2ccc(F)c(-c3nnc(-c4ccccc4)o3)c2)cc1 | · | · | · | 4% | ·
O=C(/C=C/N1CCOCC1)c1cc2ccccc2o1 | 10µM* | -3% | 5% | 6% | -6%
Cn1c2c(c(=O)n(C)c1=O)C(c1ccc(F)cc1)C(C#N)=C(N)O2 (stereo unspecified) | 45µM* | 2% | 6% | 5% | 2%
O=C(Nc1nn[nH]n1)c1cccc(Oc2ccccc2)c1 | 40µM* | -1% | -8% | 28% | -6%
N/C(=N\OC(=O)c1csnn1)c1ccc(C(F)(F)F)cc1 | 18µM* | 8% | 0% | ? | 56µM*
COc1ccccc1NC(=O)c1cc(=O)c2ccc(C)cc2o1 | · | · | · | -27% | ·
O=C(c1ccc(Cl)cc1)[C@@H]1[C@@H]2C(=O)N(c3ccccc3)C(=O)[C@@H]2C2c3ccccc3C=NN21 (stereo partly specified) | 20µM* | 5% | -2% | -4% | -12%
Cc1ccc(NC(=S)NCCSc2ccc(Cl)cc2)cc1 | 135%[59 µM] | -5% | -3% | 40µM* | 20%
Cc1ccc(S(=O)(=O)NCC(=O)N(c2ccccc2)C(C(=O)NCc2ccccc2)c2ccco2)cc1 (stereo unspecified) | -5%[59 µM] | -3% | 8% | -32% | 79µM*
CC(C)(C)C1CCC2(CC1)SCC(=O)N2c1ccccc1 (stereo unspecified) | 21% | -4% | -8% | 0% | 10%
Cc1c(Cl)c([N+](=O)[O-])nn1CC(=O)N1CCN(C23CC4CC(CC(C4)C2)C3)CC1 | 45µM* | -2% | -11% | 9% | -28%
COc1ccc(C23CC4CC(CC(C(=O)N(C)Cc5ccc(OC)c(OC)c5)(C4)C2)C3)cc1 | · | · | · | 25% | ·
CC(=O)c1ccc(-n2c(-c3cc(-c4ccsc4)n[nH]3)n[nH]c2=S)cc1 | 1.1µM* | -2% | 4% | ? | -36%
CN(C)CCNc1ncnc2c1sc1nc(N3CCCC3)c3c(c12)CC(C)(C)OC3 | ? | -7% | -13% | 1% | -9%
CCc1ccc(NC(=O)c2nc(S(=O)(=O)Cc3ccccc3)ncc2Cl)cc1 | ? | · | · | 14% | -26%
Cc1cccc(C)c1Nc1nnc(SCC(=O)Nc2ncc(C(F)(F)F)cc2Cl)s1 | 2.2µM* | -6% | ? | -29% | -12%
O=c1oc2cc(O)ccc2cc1-c1nc2ccccc2s1 | · | · | · | -20% | ·
COC(=O)c1cc(S(=O)(=O)N2CCOCC2)c(Cl)cc1N1CCOCC1 | -42%[59 µM] | -4% | 4% | 0% | 9%
CC(C)n1cc(/C=N/Nc2ccc(C(=O)O)cc2)c2ccccc21 | 45µM* | -1% | -20% | ? | -9%
SMILES | G9a block | Glioma ERSR ind | VDR inh | ALOX12 inh | Sfp inh
COc1ccc(OC)c(NC(=O)c2c(NCc3cccs3)sc3c2CCCC3)c1 | ? | -3% | -14% | ? | ·
O=C(c1ccccc1C(F)(F)F)N1CCc2c(nc3cc[nH]n3c2=O)C1 | · | · | · | 40% | ·
Cc1ccc2c(C(=O)O)cc(C)nc2c1 | · | · | · | -1% | ·
O=C(O)CCCCCNS(=O)(=O)c1cccc2nsnc12 | 27%[59 µM] | -1% | -6% | -21% | 33%
CCCn1c(SCC(=O)Nc2cc(S(=O)(=O)N3CCOCC3)ccc2OC)n[nH]c1=O | 3.2µM* | -5% | 13% | -6% | 40µM*
COc1cccc(NC(=O)CN(C)C(C)C(=O)Nc2cc([N+](=O)[O-])ccc2Cl)c1 (stereo unspecified) | 3% | 2% | -17% | -5% | 0%
O=C(c1nn2c(C(F)(F)F)cc(-c3cccs3)nc2c1Br)N1CCCc2ccccc21 | -12%[59 µM] | 1% | 6% | 9% | 18%
O=C(/C=C/c1ccco1)NCc1ccc2c(c1)OCO2 | 20µM* | -3% | -9% | ? | ?
NC(=O)CC(NC(=O)c1ccccc1)c1ccc(N2CCN(c3ccccn3)CC2)c([N+](=O)[O-])c1 (stereo unspecified) | 79µM* | -3% | ? | ? | 10%
Cc1cc(C)c(-c2cc(NC(=O)COC(=O)c3ccc(NC(=O)CC#N)cc3)n(-c3ccccc3)n2)cc1C | ? | -2% | -8% | -21% | ·
COc1ccc(C(CCNCc2ccc(N(C)C)cc2)c2ccccc2OC)cc1 (stereo unspecified) | 14µM* | -2% | -18% | ? | -6%
COc1ccccc1NC(=O)Cc1cccn1-c1ccc(Cl)cc1 | · | · | · | -5% | ·
Cc1ccc(C(=O)N(Cc2ccncc2)C2CC2)s1 | · | · | · | -23% | ·
COc1cc(/C=N/O)cc(Cl)c1OC | -4%[59 µM] | 0% | -15% | 8% | 6%
COc1ccc(CCNc2ccc(S(=O)(=O)N3CCCC3)cc2[N+](=O)[O-])cc1 | ? | -4% | 0% | -2% | 7%
Cc1ccccc1NC(=O)COc1coc(CN2CCCc3ccccc32)cc1=O | 50µM* | 2% | -15% | ? | ·
C(=N\NCc1ccccc1)/c1ccc2nccnc2c1 | 50µM* | -6% | -20% | 0% | 9%
O=C(Nc1ccccc1)C1CCN(c2nccs2)CC1 | 50µM* | -2% | -1% | -25% | -2%
Cc1ccc(C(=O)NN2C(=O)c3ccc(S(=O)(=O)c4ccc(C(=O)O)cc4)cc3C2=O)cc1 | ? | 2% | 40µM* | 4% | 5%
CC(=O)n1c2c(c3ccccc31)OC(N)=C(C#N)C2c1ccc(C(C)C)cc1 (stereo unspecified) | ? | 6% | -8% | ? | -1%
COc1cccc(-c2cc3c(-n4cccc4)ncnc3o2)c1 | 14%[59 µM] | -1% | 12% | 37% | 22µM*
O=C(Nc1ccc(Br)c2ccccc12)c1ccc2ccccc2c1O | 28µM* | -3% | ? | -14% | -3%
CC1=C(C#N)C(=O)N(C2CCS(=O)(=O)C2)C(=O)/C1=C\c1ccc(C)o1 (stereo unspecified) | 20µM* | · | · | · | 13µM*
Cc1cc(CSCC(=O)Nc2ccccc2C)on1 | · | · | · | -12% | ·
Cc1c(C)n(-c2ccc(F)c(F)c2)c2ncnc(Cl)c12 | · | · | · | 5% | ·
